Sampled rows, rich in hits. Any-hit rate of the full collection: about 3.1%.
rTrxR1 inhibitor – inhibitors of rat thioredoxin reductase 1; O89049; recombinant rTrxR1, NADPH fluorescence consumption, selenite substrate; Potency, µM (top dose mostly 114 µM), hits mostly inhibitors; 390,000 compounds, 1% hits; AID 588453; also: nearly all actives have a fitted effect of over 65% in size
Target sequence (O89049 whole entry, looked up): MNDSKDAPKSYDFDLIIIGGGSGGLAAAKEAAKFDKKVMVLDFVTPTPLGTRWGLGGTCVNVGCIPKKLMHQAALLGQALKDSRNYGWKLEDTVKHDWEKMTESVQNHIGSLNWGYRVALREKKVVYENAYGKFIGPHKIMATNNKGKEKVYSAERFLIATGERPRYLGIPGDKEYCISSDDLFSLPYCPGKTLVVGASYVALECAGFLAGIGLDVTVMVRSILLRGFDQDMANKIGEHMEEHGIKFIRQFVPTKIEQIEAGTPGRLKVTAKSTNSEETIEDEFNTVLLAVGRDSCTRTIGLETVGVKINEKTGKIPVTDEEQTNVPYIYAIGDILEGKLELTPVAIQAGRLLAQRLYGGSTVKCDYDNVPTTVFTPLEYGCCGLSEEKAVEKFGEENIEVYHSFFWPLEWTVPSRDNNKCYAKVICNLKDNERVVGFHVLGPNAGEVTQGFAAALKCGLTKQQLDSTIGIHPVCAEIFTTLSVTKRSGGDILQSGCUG
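Rat TrxR1 (90 nM in the dispensed reagent) was pre-reduced with 400 uM NADPH for 5 min at room temperature, then incubated with compound for 15 min. After 400 uM selenite was added, NADPH fluorescence (Ex 340/Em 450 nm) was followed for 8 min.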
IDH1 R132H inh – blocks human mutant IDH1 R132H enzyme. IDH1-R132H enzyme, NADPH consumption, diaphorase/resazurin fluorescence. 390,000 compounds, 0.093% hits. Potency, µM (doses to about 76.6 µM), most hits filed as inhibitors; also: nearly all actives have a fitted effect of over 65% in size
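IDH1-R132H (0.5 ug/mL dispensed) in pH 7.5 Tris buffer was preincubated 30 min with compound, then given a substrate mix of 0.016 mM NADPH and 2 mM alpha-KG for 80 min at room temperature; remaining NADPH was read by diaphorase/resazurin fluorescence.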
A549 viability – kills or reduces viability of A549 cells in Nrf2 counter-screen. A549 ARE-Fluc cells, CellTiter-Fluor viability, 18-24 h. Potency, µM (series often up to 46 µM), hits mostly inhibitors. 390,000 compounds, 0.16% hits
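A549 ARE_Fluc cells in 5% FBS OPTI-MEM were exposed to compounds in concentration-response for 18-24 h at 37 deg C. Viability was read by CellTiter-Fluor fluorescence (Ex 405/Em 525) after 30 min, before the luciferase read.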
Mito fusion act – blocks mitochondrial division or promotes mitochondrial fusion; S. cerevisiae fusion-defective mutant growth rescue, CellTiterGlo 48 h; Potency, µM (highest dose often 46.1 µM), hits mostly activators; AID 485298; 320,000 compounds, 0.23% hits; also: nearly all actives have a fitted effect of over 45% in size
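Luminescent cell viability in 1536-well qHTS format served as the measure of rescued growth in ts fusion-mutant S. cerevisiae cultured on non-fermentable YPEG for 48 hours at 37C.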
Nrf2 block – Nrf2 pathway inhibition | A549 ARE-Fluc reporter, luciferase luminescence, 18-24 h | Potency, µM (highest dose often 46 µM), actives largely listed as inhibitors | 360,000 compounds, 2.1% hits; also: nearly all actives have a fitted effect of over 60% in size
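Concentration-response testing used A549 ARE_Fluc cells at 5000 cells/well. Following an 18-24 h compound incubation, viability was read by fluorescence (Ex 405/Em 525) and luciferase output by luminescence.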
TrxR1 substrate – substrates of rat thioredoxin reductase 1 | Potency, µM (titrated, usually from 114 µM) | 390,000 compounds, 0.01% hits | purified TrxR1 substrate turnover, NADPH consumption readout; also: nearly all actives have a fitted effect of over 50% in size
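Rat TrxR1, dispensed at 90 nM, was prereduced with 400 uM NADPH (final) for 5 min at ~22 deg C, then incubated with compound 15 min before 400 uM selenite. A first-read NADPH fluorescence drop versus no-compound background flagged substrates.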
A number is an active result; n = inactive; u = inconclusive; x = no result given; ! = a repeat was not active; [ ] = remark or other dose. Calls follow the shape of the dose curve; as a rule, active = well fitted curve in the direction sought with a large enough effect; inconclusive = small, poorly fitted or top-dose-only effect, or another doubt; inactive = no such curve, though single readings can be large; an effect the other way counts as inactive or inconclusive.

SMILES	rTrxR1 inhibitor	IDH1 R132H inh	A549 viability	Mito fusion act	Nrf2 block	TrxR1 substrate
Nc1ccc(/C=C/c2ccnc3ccccc23)c(N)c1	u	x	x	x	x	n
CC(=O)c1c(C)[nH]c(C(=O)CSc2nnc(C3CCCCC3)n2N)c1C	n	n	n	n	21µM	n
COc1ccc(C(=O)c2sc(Nc3cccc(OC)c3)c(C(=O)Nc3cccc(C)c3C)c2N)cc1	n	n	u	n	23µM	n
COc1ccc(-c2c[n+]3c(n2-c2ccccc2)SCC3)cc1OC	n	n	n	n	n	n
CC(C)(C)c1ccc(C(=O)CCCSC2=C(C#N)C(c3ccco3)C3=C(CCCC3=O)N2)cc1 (stereo not drawn)	n	n	21µM	n	21µM	n
COc1ccc(C(=O)Sc2ccc(C)cc2)cc1OC	n	n	n	n	n	n
Cc1ccc(OCc2cc(C(=O)NC3CCCCC3)no2)cn1	n	n	n	n	n	n
CC(C)c1ccc(-c2nc3c([nH]2)c(=O)n(C)c(=O)n3C)cc1	n	n	n	n	x	n
CC1(OC(=O)C2CCCC2)C(=O)C=C2C=C(c3ccsc3)N(Cc3ccco3)C=C2C1=O (stereo not drawn)	32µM	n	n	n	n	n
c1ccc2oc(CCc3nc4ccccc4o3)nc2c1	n	n	n	n	n	n
Cc1ccc(C(=O)/C=C\C(=O)c2ccc(C)cc2)cc1	5µM	n	n	n	u	n
COc1cc2c(cc1OC)C1=NC(=O)CN1C(SCc1ccccc1C)=N2	n	n	n	n	9.2µM	n
COc1ccc(C2CC(O)(c3ccccc3)Oc3cc(OC)c(OC)c(OC)c32)cc1 (stereo not drawn)	n	n	u	n	u	n
Cc1ccsc1C(=O)N(c1nc2ccccc2s1)c1c(C)cccc1C	n	n	n	n	18µM	n
Cc1ccc2c(c1)N(C(=O)CCC(=O)NCc1cccc(Cl)c1)CC(C)O2 (stereo not drawn)	n	n	n	15.8µM	n	n
O=C(N[C@@H](Cc1ccccc1)C(=O)CCl)OCc1ccccc1	21.2µM	n	n	n	u	n
O=C(CSc1nnc(CNc2cccc(C(F)(F)F)c2)n1Cc1ccco1)NCc1ccco1	16µM	n	n	n	n	n
COc1cc(C2C(C#N)=C(N)N(Nc3ccccc3)C3=C2C(=O)CC(C)(C)C3)ccc1OCc1ccccc1 (stereo not drawn)	n	n	u	n	23µM	n
CCCN1CCN(CCCNC(=O)Cn2c(-c3cccs3)cc3cc(Cl)ccc32)CC1	n	n	n	x	n	n
CC(C)(C)n1ncc2c(=O)n(Cc3ccc(Cl)cc3F)cnc21	n	x	x	x	x	n
CN(CCC#N)C(=O)COC(=O)c1c2c(nc3ccccc13)/C(=C/c1ccco1)CC2	5.62µM	n	n	n	n	n
COc1ccc(Br)cc1S(=O)(=O)NNC(=O)c1c(C)nc2ccccn12	n	n	n	n	n	n
Cc1ccc(-c2nn(CCC#N)cc2C=C(C#N)C#N)cc1	7.9µM	n	n	n	u	n
CC(C)Cn1cc(NC(=O)N2CCN(c3cccc(C(F)(F)F)c3)CC2)c2ccccc2c1=O	n	n	n	x	n	n
Cc1cc(C)cc(OC(C)C(=O)Nc2c(C(=O)c3ccccc3)oc3ccccc23)c1 (stereo not drawn)	n	n	n	x	n	n
SMILES	rTrxR1 inhibitor	IDH1 R132H inh	A549 viability	Mito fusion act	Nrf2 block	TrxR1 substrate
CCOc1ccc(CN(C(=O)c2oc3ccccc3c2C)C2CCS(=O)(=O)C2)cc1 (stereo not drawn)	n	n	n	n	u	n
COc1cccc(NC(=O)c2ccc(-c3ccccc3[N+](=O)[O-])o2)c1	15.8µM	n	u	n	u	n
CN1CCN(C(c2ccc(C(F)(F)F)cc2)c2cc(Cl)c3cccnc3c2O)CC1 (stereo not drawn)	x	x	x	n	x	x
Brc1ccc(/C=C2\C=Cc3ccccc32)cc1	32µM	x	x	x	x	n
CCCOC(=O)/C(=C\c1ccc([N+](=O)[O-])o1)NC(=O)c1ccccc1	n	n	n	n	n	n
CCOc1ccc(OCC)c(NC(=O)CSc2nc3cccnc3n2C)c1	n	n	n	n	u	n
O=C(CCS(=O)(=O)c1nc(-c2ccc3c(c2)OCO3)cc(C(F)(F)F)n1)Nc1ccc(F)c(Cl)c1	n	n	n	x	n[9.27 µM]	n
CC(=O)N1c2ccc(S(=O)(=O)N3CCC(C(=O)N4CCCC(C)C4)CC3)cc2CC1C (stereo not drawn)	n	n	n	n	16µM	n
CN(C)c1cc(F)c(C=O)cc1F	n	x	x	x	x	n
O=C(C1CCCCC1)N1CCN(c2ccnc3cc(Cl)ccc23)CC1	n[11.4 µM]	n	n	n	21µM	n[11.4 µM]
O=C(NC(=S)Nc1ccc(S(=O)(=O)Nc2nccs2)cc1)c1ccc(F)cc1	22µM	n	n	n	n	n
CC(C)(C)c1ccc(C(=O)C[n+]2ccc(Cl)c3ccc(Cl)cc32)cc1	n	x	x	x	x	n
O=C(C(=O)c1ccc(O)cc1)c1ccccc1	n	n	n	n	n	n
COc1ccc(N(C)C(=O)Cn2cc(S(=O)(=O)N3CCN(c4ccccc4F)CC3)c3ccccc3c2=O)c(OC)c1	n	n	n	x	n	n
Cc1ccc(C(=O)Nc2ccc(-c3cn4cccnc4n3)cc2)cc1C	n	n	n	x	23.1µM	n
CCOc1ccc(C(=O)C2CCN(CC(=O)Nc3ccccc3N3CCOCC3)CC2)cc1	n	n	n[1.84 µM]	n	12µM	n
O=C(c1ccccc1)n1nnc2ccccc21	5µM	n	n	n	n	n
O=[N+]([O-])c1ccc(Sc2ccncn2)c([N+](=O)[O-])c1	x	n	x	x	x	x
CCN1CCN(C(c2ccccc2)c2c(O)cc(C)n(Cc3ccco3)c2=O)CC1 (stereo not drawn)	7.9µM	n	n	x	x	n
CCCCC(OC(=O)CNC(=O)c1ccccc1)C(=O)Nc1cc(C(F)(F)F)ccc1Cl (stereo not drawn)	x	x	n	x	u	x
Cc1ccc(S(=O)(=O)c2nc(C(C)(C)C)oc2N2CCOCC2)cc1	0.56µM	n	n	n	n	n
CCOc1ccc(CN(C)Cc2cc(=O)oc3c(C)c(C)ccc23)cc1OC	n	n	n	x	16.4µM	n
O=C(Nc1cccc(Cl)c1)c1c(NC(=O)C(F)(F)F)sc2c1CCCC2	n	n	u	x	u	n
CCCN(CCC)C(=O)C1CCC(CNS(=O)(=O)c2cccc3nsnc23)CC1 (stereo not drawn)	n	n	n	n	n	n
Cc1cccc(C(=O)Nc2ccc(C(=O)OCc3cc(=O)n4c5c(sc4n3)CCCC5)cc2)c1	n	n	n	x	x	n
Cc1ccc(-c2nn3c(C)nnc3c3ccccc23)cc1S(=O)(=O)NC(C)(C)CO	n	n	u	n	12µM	n
C/C(=N\NC(=O)c1nnn(-c2nonc2N)c1-c1cccs1)c1ccncc1	35µM	n	n	n	n	n
CN(Cc1ccccc1)C(=O)c1ccc(NC(=O)Cc2ccc(NC(=O)C3CCCN(C(=O)C4CCC4)C3)cc2)cc1 (stereo not drawn)	n	n	n	x	u	n
Cc1cc(=O)n2c(C(=O)Nc3ccc(F)c(Cl)c3)c(C(=O)Nc3cccc(C)c3C)sc2n1	n	n	n	x	n	n

Bioassay records as filed in PubChem.
